High-throughput results from PubChem BioAssay.
EBV LMP1 NFkB: EBV LMP1-driven NF-kappaB luciferase reporter inhibitors, primary screen, cell-based, luminescence, single point. LMP1-induced NF-kappaB luciferase reporter cells. hit rate 0.69% among 350,000. inhibition, % at 12.5 µM; in the data active = inhibition above about 41%; inconclusive = no clear call, values can overlap the other calls;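 note: 0% = neutral control wells and 100% = reference inhibitor control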
HSF-1 act: HSF-1 activators, primary screen, NIH3T3-HGL cells, MG132 stress, luminescence, single point; hit rate 1.7% among 300,000; activation, % at 9 µM; NIH3T3-HGL HSF-1 luciferase reporter, 8 h; 100% = twice DMSO control signal;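 active = mean replicate activation of at least 50% with a set share of replicates each reaching 50%; inconclusive = only one of those two conditions met; inactive = mean below 50% and too few replicates reaching it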;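 note: 0% = median of the neutral control wells and 100% = twice that signal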
HSF1 inh: HSF1 inhibitors in luciferase reporter cells, primary screen, cell-based, NIH3T3, luminescence. NIH3T3-HGL HSE-luciferase, MG132-induced, luminescence 8 h; stronger effect = lower value. activity change, negative = inhibition, % at 7.5 µM (by protocol). hit rate 0.77% among 300,000. AID 2098, 2009;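 active = more than half of replicate wells show activity change below -50%, luminescence cut by over half; inconclusive = some wells, but at most half, below -50%; inactive = no replicate well below -50%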;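 note: luciferase reports HSF-1 transcriptional activity via heat shock element; 0% = median of DMSO wells and -100% = zero luminescence signal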
LGR2 inh: inhibitors of bursicon-induced LGR2 CRE-luciferase signal, primary screen, cell-based, HEK293, CRE-luciferase reporter, bursicon stimulation; AID 720647, 2013; hit rate 0.35% among 380,000; Drosophila bursicon receptor LGR2 (rickets); bursicon-stimulated, 4 h; inhibition, % at 9.99 µM;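 active = drop in luminescence signal, shown as inhibition above about 50% in the replicate tests, limit read from the data, passing the limit was not always enough; inconclusive = probably only some replicates passing the limit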;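 note: agonist challenge used bursicon conditioned medium at about half maximal strength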
TWEAK-Fn14 inh: inhibitors of TWEAK-Fn14 signaling, primary screen, luciferase reporter cells, uHTS; hit rate 2% among 360,000; inhibition, % at 10 µM; TWEAK-stimulated Fn14 reporter cells, luciferase luminescence, 8 h; in the data active = inhibition above about 50%
TROY signal inh: inhibitors of TROY-driven NF-kB signaling, primary screen, Q293 LMP1-TROYcd cells, NF-kB luciferase, uHTS; AID 1347056, 2019; inhibition, % at 10 µM; Q293 LMP1-TROYcd NF-kB luciferase reporter, 4 h; hit rate 0.98% among 360,000;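 active = compounds whose plate-normalised and pattern-corrected inhibition of the luciferase reporter signal at the single screening dose is 50% or more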
An asterisk follows results filed as active; ? = inconclusive; . = no result given. The list is not random: actives were taken first. Their share in the collection is about 3.6%.

SMILES | EBV LMP1 NFkB | HSF-1 act | HSF1 inh | LGR2 inh | TWEAK-Fn14 inh | TROY signal inh
C/C(=C\C(=O)c1ccccc1)NCc1ccc(F)cc1 | -14 | 65* | 27 | . | 0 | -25
COc1ccccc1CN1CC(C(=O)NCCc2ccccc2Cl)CCC1=O (stereo unspecified) | -16 | 7 | 7 | -27 | -12 | -37
CCCCC(=O)NC(c1ccccc1OC)c1ccc2cccnc2c1O (stereo unspecified) | 66* | -25 | -20 | 20 | -3 | -10
CNc1ccc(/C=C2\CSc3ccccc3C2=O)cc1[N+](=O)[O-] | -8 | 44 | 10 | 8 | 83* | 62*
c1ccc2[nH]c(-c3ccncc3)nc2c1 | -7 | 12 | 8 | -27 | 3 | 3
Cc1ccc2nc(-c3ccccn3)[nH]c2c1 | 41* | 16 | 1 | 82* | 80* | 37
O=[N+]([O-])/C=C/c1c(OCc2ccccc2)ccc2ccccc12 | -20 | 45 | 49 | . | -9 | 0
CC1=CN2C(=N)/C(=C/c3ccc(Sc4ccc(C)cc4)o3)C(=O)N=C2S1 | -5 | 29 | 2 | . | -18 | -20
Cn1c(CN2CCCCC2)nc2cc(NC(=O)c3ccccc3Cl)ccc21 | 7 | -47 | -39 | -25 | 52* | 22
Cc1cccc2sc(NNC(=O)C3COc4ccccc4O3)nc12 (stereo unspecified) | -1 | -90 | -87* | 7 | 26 | 43
CCC(=O)Nc1cccc(C(=O)/C=C/c2cccs2)c1 | 7 | 20 | 10 | -34 | 40 | -35
CN1CCN(c2ccc(-c3cccc(NC(=O)COc4ccc(Cl)cc4)c3)nn2)CC1 | -40 | -19 | -7 | -34 | 14 | 30
Cc1cc2nc(-c3ccc(SCC(=O)Nc4ccc(S(=O)(=O)NC5CC5)cc4)nc3)[nH]c2cc1C | -26 | 54* | 21 | . | 32 | -8
CC1CCN(C(=O)c2cc3ccccc3c(=O)o2)CC1 | -9 | -4 | -2 | -5 | -10 | -23
CCN1C/C(=C\c2cccc([N+](=O)[O-])c2)C(=O)/C(=C/c2cccc([N+](=O)[O-])c2)C1 | 91* | . | . | 24 | 93* | 2
O=C(Nc1nc(-c2ccncc2)cs1)c1ccc(S(=O)(=O)N2CCOCC2)cc1 | 0 | -3 | -9 | . | 2 | 6
CN(Cc1cccc(F)c1)C(=O)CN1CCN(S(=O)(=O)c2ccc3c(c2)OCCCO3)CC1 | -3 | . | . | -1 | 11 | -7
CC=Cc1ccc2n(c1=O)C[C@@H]1[C@@H](CO)[C@H](C(=O)NCC3CC3)N(C(C)=O)[C@H]21 (mixture of isomers) | . | . | . | 7 | . | .
C=CCn1c(-c2ccc(N)cc2)nc2ccccc21 | -40 | 21 | 10 | -67 | -37 | -37
Cc1ccc(NC(=O)C2COc3ccccc3O2)cc1 (stereo unspecified) | -13 | 46 | 26 | -13 | 51* | -45
O=C(Nc1nnc(N2CCCCCC2)s1)c1cc(-c2ccc(Br)cc2)on1 | 86* | -21 | -1 | . | 2 | 3
COC(=O)C1=C(C(=O)OC)[C@@H]2N(C)c3ccc(OC)cc3[C@@]23C[C@@H](C(=O)OC)N(C(=O)c2ccc(Br)cc2)C3=N1 | -1 | -36 | -27 | 1 | 53* | 19
O=C(O)CCCN1C(=O)/C(=C\C(Cl)=C\c2ccccc2)SC1=S | -27 | 49 | 45 | -5 | 102* | 26
O=c1c2ccccc2[nH]c(=S)n1CCN1CCCCC1 | -1 | 26 | 0 | -6 | -13 | 5
CCOC(=O)c1c(C)sc2c1N(C(=O)CCl)c1cc(Cl)ccc1S2 | -4 | 79* | 67 | . | 39 | 12
SMILES | EBV LMP1 NFkB | HSF-1 act | HSF1 inh | LGR2 inh | TWEAK-Fn14 inh | TROY signal inh
O=C(c1ccc(Cl)cc1)c1cnc(-c2ccc(Cl)cc2)s1 | -39 | 13 | 10 | . | -14 | -53
COC(=O)C[C@H]1CC[C@@H]2[C@@H](COc3ccc(NS(=O)(=O)c4ccc(C)cc4)cc3C(=O)N2C)O1 | . | . | . | -10 | . | .
CC1(C)CC2CC(C)(CN2C(=O)c2cc(-c3ccc(O)cc3)on2)C1 (stereo unspecified) | -12 | -17 | -2 | 12 | -35 | 62*
COc1ccc(NC(=O)N2C[C@@H]3[C@H](c4ccccc42)[C@@H](CO)N3C(=O)C2CC2)cc1 | . | . | . | 3 | . | .
CC(C)(C)c1ccc(Nc2n[nH]c3ccccc23)cc1 | . | . | . | -27 | 53* | 53*
COc1ccc(NC(=O)c2nc3ccccc3s2)cc1 | -16 | ? | -1 | 15 | 61* | 38
O=C(CSc1nc2ccccc2c(=O)n1Cc1ccco1)c1ccccc1 | 4 | 13 | 13 | . | 52* | 15
CN(C)CC(=O)Nc1ccc2c(c1)[C@@H]1C[C@@H](CC(=O)N3CCc4ccccc4C3)O[C@@H](CO)[C@@H]1O2 | . | . | . | 5 | . | .
COC(=O)c1sc(-c2ccc(Cl)cc2)cc1NC(=O)c1ccccc1C(=O)O | 0 | 36 | 10 | . | -1 | -43
Cc1ccc(Nc2nnc(SCC(=O)Nc3cccc(S(=O)(=O)NC4=NCCCCC4)c3)s2)cc1 | 0 | 86* | 31 | -21 | 4 | -32
CC(C)CC#Cc1ccc2c(c1)O[C@@H](CN(C)Cc1ccccn1)[C@@H](C)CN([C@H](C)CO)S2(=O)=O | . | . | . | -32 | . | .
Cc1[nH]c2ccccc2c1CN1CCN(c2ccccn2)CC1 | -11 | 81* | 52 | -12 | 0 | 7
Cc1ccc(S(=O)(=O)Nc2ccc3c(c2)C(=O)N([C@@H](C)CO)C[C@H](C)[C@@H](CN(C)Cc2ccncc2)OCCCC[C@@H](C)O3)cc1 | . | . | . | 5 | . | .
O=C(NC1CCCCC1)N1CC(=O)N2[C@H](C1)[C@H](c1ccc(-c3cccnc3)cc1)[C@@H]2CO | . | . | . | 26 | . | .
COCC#Cc1cnc2c(c1)C(=O)N([C@@H](C)CO)C[C@H](C)[C@@H](CN(C)C(=O)NC1CCCC1)O2 | . | . | . | 8 | . | .
O=C(C[C@H]1C=C[C@@H](NC(=O)c2cccnc2)[C@@H](CO)O1)NCc1ccncn1 | . | . | . | 1 | . | .
CC(=O)ON=C1C=CC(=C(C#N)c2ccccc2)C=C1 | . | . | . | 18 | 48 | 23
CCC(=O)N1[C@H](CO)[C@@H](c2ccccc2)C12CN(CC1CCOCC1)C2 | . | . | . | 9 | . | .
Cc1cccc(Nc2nnc(SCC(=O)Nc3cccc(S(=O)(=O)N4CCCCC4)c3)s2)c1 | 5 | 58* | 16 | -51 | 60* | 12
CCc1ccc(NC(=O)c2noc3c2CCCCC3)cc1 | -59 | 31 | 12 | . | -29 | -44
Cc1ccc(S(=O)(=O)Nc2cccnc2)c(C)c1C | -6 | -87 | -83* | 5 | 2 | 7
O=C1C2C3C=CC(C4CC34)C2C(=O)N1/N=C/c1ccc([N+](=O)[O-])o1 (stereo unspecified) | -94 | 33 | 26 | 26 | 90* | 20
